Source: PubChem
Neddyl block: inhibitors of cullin neddylation, primary screen, biochemical, TR-FRET, uHTS, NAE and Ubc12; calls only at 25 µM; hit rate 0.58% among 360,000; NEDD8-conjugating enzyme Ubc12 (Homo sapiens) + NEDD8-activating enzyme E1 regulatory …; in the data active = inhibition above about 36%
UBC13 polyUb: UBC13 polyubiquitin chain formation inhibitors, primary screen, biochemical, TR-FRET, uHTS; Ubiquitin-conjugating enzyme E2 N (Homo sapiens), P61088; inhibition, % at 20 µM; hit rate 0.47% among 330,000; AID 485273, 2010; in the data active = inhibition above about 45%, passing the limit was not always enough; inconclusive = no clear call, values can overlap the other calls
Target sequence (P61088 whole entry, looked up): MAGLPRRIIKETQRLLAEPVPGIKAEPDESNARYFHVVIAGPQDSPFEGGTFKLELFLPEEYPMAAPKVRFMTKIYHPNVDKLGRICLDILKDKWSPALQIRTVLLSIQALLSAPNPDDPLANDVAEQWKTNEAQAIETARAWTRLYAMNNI
UHRF1 binding: UHRF1 methylated DNA binding inhibitors, primary screen, counter-screen for MBD2 inhibitor project, biochemical, TR-FRET, human UHRF1, single concentration; E3 ubiquitin-protein ligase UHRF1 (Homo sapiens), Q96T88; AID 687016, 2013; UHRF1 binding to methylated oligo; inhibition, % at 4.4 µM; hit rate 0.75% among 370,000; in the data active = inhibition above about 21%;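 note: UHRF1 SRA domain binding a hemimethylated CpG hairpin DNA probe; 0% = median of test compound wells and 100% = reference inhibitor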
MBD2 inh: inhibitors of MBD2 binding to methylated DNA, primary screen, biochemical, TR-FRET, DNA-binding domain, human. inhibition, % at 4.4 µM. hit rate 0.31% among 370,000. MBD2 binding to methylated oligonucleotide. Methyl-CpG-binding domain protein 2 (Homo sapiens), Q9UBB5; in the data active = inhibition above about 13%
Target sequence (Q9UBB5 whole entry, looked up, the tested form may be a part): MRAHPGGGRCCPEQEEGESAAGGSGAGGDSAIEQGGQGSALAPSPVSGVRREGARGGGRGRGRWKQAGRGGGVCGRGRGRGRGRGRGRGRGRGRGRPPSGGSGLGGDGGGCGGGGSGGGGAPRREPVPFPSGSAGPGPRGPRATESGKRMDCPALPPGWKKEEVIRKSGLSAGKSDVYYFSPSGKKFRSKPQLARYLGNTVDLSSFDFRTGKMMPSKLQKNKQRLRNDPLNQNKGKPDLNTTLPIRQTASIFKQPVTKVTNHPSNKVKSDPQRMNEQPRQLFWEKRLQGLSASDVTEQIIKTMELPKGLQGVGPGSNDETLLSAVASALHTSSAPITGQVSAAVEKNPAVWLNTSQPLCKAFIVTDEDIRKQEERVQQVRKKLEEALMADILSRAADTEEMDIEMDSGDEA
Casp3 counter: CASP3 inhibitor validation, counterassay for project on UBE2N polyubiquitination blockers, biochemical, one dose | shares compounds with UBC13 polyUb | Recombinant caspase-3, Caspase-Glo 3/7 luminescence, 60 min | inhibition, % at 20 µM | hit rate 4% among 1,400 | AID 488856, 2010;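 active = mean inhibition across replicates above about 26%, limit read from the data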;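 note: plate controls were DMSO with caspase-3 for no effect and DMSO wells lacking enzyme for full effect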
UBC13 conf: UBC13 polyubiquitination inhibitors, single-point retest, confirmation, biochemical, TR-FRET, single concentration; shares compounds with UBC13 polyUb; inhibition, % at 10 µM; hit rate 68% among 1,400; AID 488859, 2010; in the data active = inhibition above about 45%; inconclusive = no clear call, values can overlap the other calls
Numbers without * were called inactive; i = inactive; ? = inconclusive; nt = not tested or not shown. Rows were chosen to be rich in hits. Some 1.8% of all compounds tested hit in one or more screens of this group.

SMILES | Neddyl block | UBC13 polyUb | UHRF1 binding | MBD2 inh | Casp3 counter | UBC13 conf
COC(=O)c1ccc(Cn2c(O)c(N=NC(N)=S)c3ccccc32)o1 | i | 69* | 0 | 1 | 2 | 81*
COc1ccc(OC)c(C2C(C(=O)Nc3ccccc3OC)=C(C)Nc3nc(CCCO)nn32)c1 (centres undefined) | i | 4 | -1 | 2 | nt | nt
CC(Oc1cccc(Br)c1)C(=O)NNC(=O)c1ccccn1 (centres undefined) | i | 47* | nt | nt | -5 | 91*
Cc1ccc(C(=O)NC(C)c2ccccc2)cc1S(=O)(=O)N1CCOCC1 (centres undefined) | i | -2 | 1 | -2 | nt | nt
C=CCNC(=O)NC(=O)CSc1nnc(C(F)(F)F)n1C | i | 48* | -2 | -5 | 0 | 9
O=C(Nc1ccc(C2=NCCN2)cc1)c1ccc(C(=O)Nc2ccc(C3=NCCN3)cc2)c([N+](=O)[O-])c1 | i | 107* | 9 | 9 | 2 | 123*
COc1ccc(-c2ccc(NCCC3=CCCCC3)nn2)cc1OC | i | 1 | 2 | -2 | nt | nt
CNc1nc(NCc2ccccc2)c2ccccc2n1 | i | 27 | -3 | 2 | nt | nt
COc1ccc(C(=O)Nc2ccc(NC(=O)C3CC3)cn2)cc1 | i | 1 | -1 | -1 | nt | nt
COc1ccc2c(CC(=O)OCC(=O)Nc3cccc(C)c3)coc2c1 | i | -16 | 3 | 5 | nt | nt
CCCCCOc1ccc(Br)cc1/C(C)=N/NC1=NCCN1 | i | 58* | -2 | -5 | -3 | 64*
CCc1ccccc1NC(=O)c1cccc(NC(=O)/C=C/c2ccco2)c1 | i | -4 | -3 | -1 | nt | nt
C/C(=C\C(=S)Nc1ccccc1)Nc1ccc2ccccc2c1 | i | 2 | 1 | -4 | nt | nt
Cc1ccc(S(=O)(=O)N2CCN(C(=O)c3cccc(-n4cccc4)c3)CC2)cc1 | i | -7 | 8 | 1 | nt | nt
C=C[C@](C)(CC[C@@]1(C)C(C)CC(OC2OC(C)C(OC3OC(COC(C)=O)C(O)C(O)C3O)C(O)C2O)[C@@]2(C)C(C)=CCCC12)OC1OC(C)C(O[C@@H]2O[C@@H](C)C(O)C(O)[C@H]2O)C(O)C1O (some centres undefined) | i | 54* | nt | nt | 2 | 58*
COc1ccccc1C(CNC(=O)CNC(=O)c1ccccc1Cl)N1CCCC1 (centres undefined) | i | 51* | 5 | 4 | -3 | 62*
COc1ccc(/C=N/Nc2cc(C)nc3ccc(OC)cc23)c(OC)c1 | nt | 102* | -4 | 3 | 4 | 122*
C=CCN1CC(=O)N2C(C)c3[nH]c4ccccc4c3C[C@H]2C1=O (some centres undefined) | i | -1 | -4 | -1 | nt | nt
CC(C)n1ncc2c(C(=O)Nc3ccc(S(N)(=O)=O)cc3)cc(C3CC3)nc21 | i | 75* | 0 | -1 | 0 | 49*
COCCOc1ccc(C(F)(F)F)cc1NC(=O)c1ccc(C)cc1 | i | 6 | -4 | -7 | nt | nt
C[C@H](CO)N1C[C@H](C)[C@@H](CN(C)C(=O)Nc2ccc(C(F)(F)F)cc2)Oc2ccc(NC(=O)c3ccncc3)cc2C1=O | i | 16 | 0 | -5 | nt | nt
Cc1ccc2cc3c(nc2c1)N(c1ccccc1)CC3 | i | 46* | -1 | 4 | 0 | 32
Nc1ccc2c(c1)C(=O)Cc1ccccc1S2 | i | 58* | 49* | 1 | 1 | 32
CC(C)[C@H](CN1CCC[C@H]1CN1C(N)=NC[C@@H]1Cc1ccccc1)N1C[C@@H](Cc2ccccc2)N(CCc2ccc(Cl)c(Cl)c2)C1=N | i | 75* | nt | nt | 3 | 76*
C=CCn1c(SCc2ccc(Cl)cc2)nc2cc(C(=O)N3CCC(C(N)=O)CC3)ccc2c1=O | i | 57* | 0 | -4 | -1 | 48*
SMILES | Neddyl block | UBC13 polyUb | UHRF1 binding | MBD2 inh | Casp3 counter | UBC13 conf
CCOC(=O)c1c(CN2CCN(c3ccccc3)CC2)oc2ccc(O)cc12 | i | 91* | 4 | 2 | -3 | 83*
CCOC(=O)c1c(NC(=O)c2ccc(C)cc2)sc2c1CC(C)(C)NC2(C)C | nt | 49* | nt | nt | -3 | 11
Cc1sc2ncnc(N/N=C/c3ccc(O)cc3)c2c1C | i | -5 | -3 | 0 | nt | nt
Cc1cc(N2CCN(C)CC2)nc2ccc(NC(=S)N3CCCCC3)cc12 | i | nt | -2 | -6 | nt | nt
COc1ccc2cc3cc(C(=O)Nc4ccccc4N4CCN(C)CC4)oc3nc2c1 | i | 68* | 0 | -1 | -1 | 36
Cc1cc2oc3cc(NCCC4CCCN4C)ccc3c(=O)c2cc1C (centres undefined) | i | 61* | -37 | 9 | 21 | 47*
O=C(CCN1C(=O)COc2ccccc21)NCc1cccnc1 | i | 5 | -1 | -1 | nt | nt
CC(=O)c1ccc(Sc2ccc(C(C)=O)cc2)cc1 | i | 45* | 2 | -1 | 4 | 32
N#C/C(=C/c1ccc(N2CCCCC2)o1)C(=O)Nc1ccc2ccccc2c1 | i | nt | -14 | -9 | nt | nt
COc1ccc(CNC(=O)C2(CC3CC(c4ccccc4)=NO3)CCN(C(=O)OC(C)(C)C)CC2)cc1 (centres undefined) | i | 77* | 0 | -5 | -4 | -7
C=C(C)CNC(=S)N=Nc1c(O)[nH]c2ccc([N+](=O)[O-])cc12 | i | 49* | 9 | 1 | 1 | 47*
O=C(c1cc(-c2ccco2)nc2ccccc12)N1CCN(Cc2ccccc2)CC1 | nt | 5 | -1 | 1 | nt | nt
CC1CCCN(C(=O)COC(=O)C2CCN(S(=O)(=O)c3ccc(Cl)c(C(F)(F)F)c3)CC2)C1 (centres undefined) | i | -11 | -2 | 0 | nt | nt
NC(N)=N/N=C/c1ccc(OCc2ccc(Cl)cc2)cc1 | i | 102* | 0 | -1 | 22 | 120*
NC1=NC[C@H](Cc2ccc(O)cc2)N1CCC12CC3CC(CC(C3)C1)C2 | i | 78* | 0 | -5 | 2 | 58*
CC(=O)Nc1cccc(NC(=O)CSc2ncc(C(=O)Nc3ccc(F)cc3)c(=O)n2C)c1 | i | 51* | -2 | 1 | 97* | 38
O=C(COC(=O)Cc1ccsc1)NCC12CC3CC(CC(C3)C1)C2 | i | 4 | 0 | -2 | nt | nt
O=C1OCC2=C1C(c1ccc(F)cc1)c1cc3c(cc1N2)OCCO3 (centres undefined) | nt | nt | 3 | 7 | nt | nt
O=C1c2cccc3cccc(c23)C(=O)N1CC1CCN(CC(O)COCc2ccc3c(c2)OCO3)CC1 (centres undefined) | i | 95* | -1 | -4 | -5 | 103*
CCOC(=O)C1=C(c2ccccc2)O/C(=C(\C(=O)OC)C(F)(F)F)S1 | i | 51* | 1 | 2 | 1 | 44
Cc1cccc(C(=O)Oc2ccc(/C=N/NC(=O)Cc3ccc([N+](=O)[O-])cc3)cc2)c1 | i | 86* | 9 | 3 | 0 | 61*
NC(=S)NNC(=O)c1cc(C(F)(F)F)cc(C(F)(F)F)c1 | i | -7 | -2 | -1 | nt | nt
CN=C1S/C(=C/c2cc(C)n(-c3cc(C)ccc3OC)c2C)C(=O)N1C | nt | nt | -3 | -4 | nt | nt
